From ChEMBL document CHEMBL1961873, “Compounds: GSK PKIS; Assays: Nanosyn kinase panel” (2012)

Columns and labels:
[1] = biological target: Calcium/calmodulin-dependent protein kinase type II subunit alpha (Homo sapiens) (UniProt Q9UQM7); settings: at 1 µM;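 further: reported value is a mean percent inhibition of CAMK2A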
[2] = biological target: Calcium/calmodulin-dependent protein kinase type II subunit delta (Homo sapiens) (UniProt Q13557); settings: at 0.1 µM
[3] = biological target: Calcium/calmodulin-dependent protein kinase type II subunit delta (Homo sapiens) (UniProt Q13557); settings: at 1 µM
[4] = biological target: T1, Calcium/calmodulin-dependent protein kinase type IV (Homo sapiens) (UniProt Q16566); settings: at 0.1 µM
T1 sequence (whole entry): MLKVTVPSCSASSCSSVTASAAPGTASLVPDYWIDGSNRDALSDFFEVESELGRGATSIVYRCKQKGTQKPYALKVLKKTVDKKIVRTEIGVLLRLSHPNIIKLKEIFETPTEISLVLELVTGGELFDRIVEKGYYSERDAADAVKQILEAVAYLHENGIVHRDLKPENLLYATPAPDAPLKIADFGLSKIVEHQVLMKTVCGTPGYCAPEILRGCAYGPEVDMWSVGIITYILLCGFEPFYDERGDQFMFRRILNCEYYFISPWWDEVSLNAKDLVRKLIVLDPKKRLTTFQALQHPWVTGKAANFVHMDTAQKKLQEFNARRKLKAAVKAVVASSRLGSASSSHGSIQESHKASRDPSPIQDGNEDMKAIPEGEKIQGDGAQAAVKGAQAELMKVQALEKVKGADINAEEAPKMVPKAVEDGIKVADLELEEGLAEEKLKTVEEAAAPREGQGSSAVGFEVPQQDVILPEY

[5] = biological target: T1, Calcium/calmodulin-dependent protein kinase type IV (Homo sapiens); settings: at 1 µM
[6] = biological target: T2, Serine/threonine-protein kinase Chk1 (Homo sapiens) (UniProt O14757); settings: at 0.1 µM
T2 sequence (whole entry): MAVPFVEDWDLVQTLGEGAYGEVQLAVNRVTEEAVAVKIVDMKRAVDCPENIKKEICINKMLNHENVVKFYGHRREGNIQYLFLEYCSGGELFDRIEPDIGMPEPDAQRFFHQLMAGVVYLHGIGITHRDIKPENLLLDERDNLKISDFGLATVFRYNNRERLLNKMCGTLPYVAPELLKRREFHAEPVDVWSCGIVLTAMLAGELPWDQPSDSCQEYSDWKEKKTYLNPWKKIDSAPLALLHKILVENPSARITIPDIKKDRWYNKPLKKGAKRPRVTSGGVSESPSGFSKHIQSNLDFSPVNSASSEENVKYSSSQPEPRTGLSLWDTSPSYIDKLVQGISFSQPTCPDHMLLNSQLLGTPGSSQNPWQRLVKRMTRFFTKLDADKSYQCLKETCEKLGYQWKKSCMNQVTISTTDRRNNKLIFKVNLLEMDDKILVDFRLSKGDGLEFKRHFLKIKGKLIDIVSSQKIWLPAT

[7] = biological target: T2, Serine/threonine-protein kinase Chk1 (Homo sapiens); settings: at 1 µM
[8] = biological target: Serine/threonine-protein kinase Chk2 (Homo sapiens) (UniProt O96017); settings: at 0.1 µM
Sequence of Serine/threonine-protein kinase Chk2 (Homo sapiens) (O96017 whole entry): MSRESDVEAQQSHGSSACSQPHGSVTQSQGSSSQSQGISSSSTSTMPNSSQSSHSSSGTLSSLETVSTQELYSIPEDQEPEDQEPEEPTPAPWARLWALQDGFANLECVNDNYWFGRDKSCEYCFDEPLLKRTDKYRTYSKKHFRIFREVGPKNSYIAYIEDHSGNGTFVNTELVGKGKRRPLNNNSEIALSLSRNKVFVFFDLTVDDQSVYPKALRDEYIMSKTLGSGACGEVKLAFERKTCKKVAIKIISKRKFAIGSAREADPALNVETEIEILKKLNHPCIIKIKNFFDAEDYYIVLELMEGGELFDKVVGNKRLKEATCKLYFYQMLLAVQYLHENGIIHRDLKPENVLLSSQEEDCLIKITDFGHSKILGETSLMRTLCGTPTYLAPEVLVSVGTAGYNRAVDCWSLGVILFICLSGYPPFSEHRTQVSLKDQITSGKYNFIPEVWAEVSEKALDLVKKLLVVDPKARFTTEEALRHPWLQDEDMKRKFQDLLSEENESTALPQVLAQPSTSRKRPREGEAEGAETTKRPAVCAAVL

[9] = biological target: Serine/threonine-protein kinase Chk2 (Homo sapiens) (UniProt O96017); settings: at 1 µM
[10] = biological target: Death-associated protein kinase 1 (Homo sapiens) (UniProt P53355); settings: at 0.1 µM;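 further: reported figure is the mean inhibition of DAPK1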
Sequence of Death-associated protein kinase 1 (Homo sapiens) (P53355 whole entry, looked up): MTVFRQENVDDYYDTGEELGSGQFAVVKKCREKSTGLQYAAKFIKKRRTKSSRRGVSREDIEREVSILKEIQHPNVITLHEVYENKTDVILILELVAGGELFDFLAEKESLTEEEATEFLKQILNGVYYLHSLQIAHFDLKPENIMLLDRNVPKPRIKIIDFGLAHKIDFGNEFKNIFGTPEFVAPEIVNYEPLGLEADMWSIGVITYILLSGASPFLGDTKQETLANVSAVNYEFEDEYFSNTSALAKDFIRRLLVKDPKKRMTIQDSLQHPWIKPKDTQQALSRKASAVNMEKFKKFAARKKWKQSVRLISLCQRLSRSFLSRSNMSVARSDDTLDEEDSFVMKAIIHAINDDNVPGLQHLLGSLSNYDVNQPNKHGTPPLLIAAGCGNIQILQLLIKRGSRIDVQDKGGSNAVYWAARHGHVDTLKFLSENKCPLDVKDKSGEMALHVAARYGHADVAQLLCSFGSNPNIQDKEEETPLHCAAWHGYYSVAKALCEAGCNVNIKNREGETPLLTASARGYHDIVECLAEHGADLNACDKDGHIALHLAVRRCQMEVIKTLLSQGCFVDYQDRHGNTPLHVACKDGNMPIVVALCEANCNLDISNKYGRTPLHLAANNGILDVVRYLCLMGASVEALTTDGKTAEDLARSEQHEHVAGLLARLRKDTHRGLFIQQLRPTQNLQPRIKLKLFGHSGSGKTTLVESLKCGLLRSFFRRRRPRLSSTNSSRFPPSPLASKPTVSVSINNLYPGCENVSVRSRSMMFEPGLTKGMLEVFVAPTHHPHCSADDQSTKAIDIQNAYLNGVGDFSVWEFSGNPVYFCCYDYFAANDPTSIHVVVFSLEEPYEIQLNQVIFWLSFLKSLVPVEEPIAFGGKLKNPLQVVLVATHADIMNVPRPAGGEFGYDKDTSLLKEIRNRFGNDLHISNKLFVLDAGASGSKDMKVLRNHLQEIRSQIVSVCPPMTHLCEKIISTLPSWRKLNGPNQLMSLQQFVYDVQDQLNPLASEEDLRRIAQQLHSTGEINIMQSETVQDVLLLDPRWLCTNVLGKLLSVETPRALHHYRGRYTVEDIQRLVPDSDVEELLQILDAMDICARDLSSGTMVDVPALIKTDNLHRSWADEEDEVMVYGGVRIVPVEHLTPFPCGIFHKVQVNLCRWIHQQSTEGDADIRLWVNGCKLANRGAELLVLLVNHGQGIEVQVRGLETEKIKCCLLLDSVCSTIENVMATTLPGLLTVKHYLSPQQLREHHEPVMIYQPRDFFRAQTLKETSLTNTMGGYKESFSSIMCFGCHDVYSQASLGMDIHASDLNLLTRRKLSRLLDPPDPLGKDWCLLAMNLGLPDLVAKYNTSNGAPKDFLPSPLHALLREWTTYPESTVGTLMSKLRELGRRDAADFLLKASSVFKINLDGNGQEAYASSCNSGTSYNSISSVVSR

Sequence of Calcium/calmodulin-dependent protein kinase type II subunit alpha (Homo sapiens) (Q9UQM7 whole entry): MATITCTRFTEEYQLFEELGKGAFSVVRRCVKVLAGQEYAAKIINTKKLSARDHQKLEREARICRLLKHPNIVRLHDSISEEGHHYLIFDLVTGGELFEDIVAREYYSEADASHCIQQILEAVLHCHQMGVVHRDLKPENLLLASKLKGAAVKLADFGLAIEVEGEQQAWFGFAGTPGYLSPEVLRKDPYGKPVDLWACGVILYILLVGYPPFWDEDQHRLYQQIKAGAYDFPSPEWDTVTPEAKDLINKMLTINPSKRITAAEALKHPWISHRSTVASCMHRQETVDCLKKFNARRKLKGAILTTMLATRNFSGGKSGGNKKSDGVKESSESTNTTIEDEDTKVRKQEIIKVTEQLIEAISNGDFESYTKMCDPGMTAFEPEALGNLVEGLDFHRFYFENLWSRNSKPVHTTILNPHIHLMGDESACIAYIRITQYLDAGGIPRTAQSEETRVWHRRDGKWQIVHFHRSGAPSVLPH
Sequence of Calcium/calmodulin-dependent protein kinase type II subunit delta (Homo sapiens) (Q13557 whole entry): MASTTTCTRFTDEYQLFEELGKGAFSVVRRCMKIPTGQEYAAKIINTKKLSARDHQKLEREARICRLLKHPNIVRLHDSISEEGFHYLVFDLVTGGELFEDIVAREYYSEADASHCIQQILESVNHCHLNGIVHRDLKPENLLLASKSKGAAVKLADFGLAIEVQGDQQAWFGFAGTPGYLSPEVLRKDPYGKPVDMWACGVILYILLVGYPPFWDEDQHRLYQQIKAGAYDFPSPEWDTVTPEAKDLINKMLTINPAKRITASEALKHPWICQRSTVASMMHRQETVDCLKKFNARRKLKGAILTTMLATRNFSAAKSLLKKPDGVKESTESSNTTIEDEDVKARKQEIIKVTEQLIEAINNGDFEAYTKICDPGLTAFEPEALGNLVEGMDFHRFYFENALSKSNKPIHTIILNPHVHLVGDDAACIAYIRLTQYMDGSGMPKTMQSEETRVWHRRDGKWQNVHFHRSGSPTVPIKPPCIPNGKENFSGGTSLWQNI

Row | Compound | inhibition [1] [%] | inhibition [2] [%] | inhibition [3] [%] | inhibition [4] [%] | inhibition [5] [%] | inhibition [6] [%] | inhibition [7] [%] | inhibition [8] [%] | inhibition [9] [%] | inhibition [10] [%]
1 | NC(=O)c1cc(-c2ccncc2)cc(-c2ccccc2)c1N | 3.97 | 4.41 | 4.63 | 0.2 | -0.82 | -1.87 | -2.65 | -1.34 | -0.01 | -2.69
2 | C[C@@H](Oc1cc(-n2cnc3ccc(OCC4CCN(C)CC4)cc32)sc1C(N)=O)c1ccccc1Cl | 12.8 | 9.02 | 38.1 | 0.69 | 3.44 | 7.19 | 10.4 | 2.55 | 6.43 | 7.7
3 | NC(=O)c1cc(-c2ccc(F)cc2)cc(-c2ccncc2)c1N | 3.68 | 1.36 | 3.98 | 0.77 | 0.56 | 0.67 | 0.41 | 3 | 3.74 | 1.26
4 | O=C(Nc1n[nH]c2cc(-c3ccccc3)ccc12)C1CC1 | 2.25 | 3.79 | 3.53 | -1.93 | -1.21 | 2.36 | 5.48 | 2.81 | 3.79 | 5.91
5 | CCc1nccc2c1nc(-c1nonc1N)n2CC | 2.34 | 2 | 3.76 | 2.07 | 1.55 | 1.61 | -3.41 | -1.09 | -0.94 | 0.87
6 | COc1ccc(C2=C(N3CCc4ccccc43)C(=O)NC2=O)cc1 | 4.72 | 4.35 | 7.01 | 0.45 | 0.33 | 3.53 | 3.47 | 3.04 | 3.92 | 3.58
7 | O=C1Nc2ccc(I)cc2C1=Cc1cc(Br)c(O)c(Br)c1 | 7.25 | 3.27 | 9.08 | 0.52 | 4.99 | 0.05 | -0.68 | 4.44 | 9.44 | 1.46
8 | O=C(Nc1n[nH]c2nc(-c3ccco3)ccc12)C1CC1 | 1.36 | 2.25 | 2.34 | 2.75 | 3.02 | 1.37 | 8.39 | 4.66 | 6.05 | 7.38
9 | CCN(CC)Cc1ccc(Nc2nccc(-c3cnn4ncccc34)n2)cc1 | 4.21 | 3.84 | 14.3 | -0.37 | 0.34 | 1.29 | 11.6 | 2.5 | 7.56 | 2.68
10 | Fc1ccc(-c2ncn(C3CCNCC3)c2-c2ccnc(Oc3ccc(Oc4ccccc4)cc3)n2)cc1 | 9.16 | 3.93 | 10.3 | -1.5 | 4.41 | 10.6 | 16.4 | 8.69 | 13.4 | 12.4
11 | CN1CCN(CCCNc2nc3ccc(Oc4ccc(NC(=O)Nc5cc(C(F)(F)F)ccc5F)cc4)cc3[nH]2)CC1 | 7.84 | 3.68 | 6.84 | 1.94 | 4.86 | -0.5 | 0.8 | 1.31 | 0.77 | -0.32
12 | COc1cc(Nc2ncc3c(C)nc(-c4cccc(Oc5ccccc5)c4)n3n2)cc(OC)c1OC | 4.08 | 3.36 | 3.83 | 1.65 | 4.26 | 3.9 | 10.2 | 7.97 | 11.6 | 8.86
13 | CS(=O)(=O)CCNCc1cc(-c2cc3c(Nc4ccc(OCc5cccc(F)c5)c(Cl)c4)ncnc3s2)cs1 | 3.15 | 4.55 | 7.4 | -2.05 | 2.64 | 1.14 | 4.23 | 4.96 | 11.2 | 2.74
14 | CN(C)CCOc1ccc(-c2cc(-c3ccc4c(c3)CCC4=NO)c(-c3ccncc3)o2)cc1 | 0.22 | -0.38 | 2.18 | -0.94 | 1.99 | -2.19 | -2.8 | -1.13 | -1.56 | -1.01
15 | COc1ccc2ncn(-c3cc(O[C@H](C)c4ccccc4Cl)c(C(N)=O)s3)c2c1 | -1.4 | 2.08 | 4.15 | -2.83 | -2.54 | 0.23 | 0.19 | 2.58 | 1.99 | 3.77
16 | Fc1ccc(-c2nc3n(c2-c2ccncc2)CCS3)cc1 | 3.82 | 4.18 | 4.28 | 0.62 | 0.23 | 0.32 | 3.69 | 2.74 | 3.47 | 2.36
17 | Fc1ccc(-c2c(-c3ccncc3)nc3n2CCS3)cc1 | 0.88 | 1.78 | 2.01 | 1.18 | -0.25 | 0.42 | 2.88 | 1.49 | 0.52 | -0.64

Row | Compound | inhibition [1] [%] | inhibition [2] [%] | inhibition [3] [%] | inhibition [4] [%] | inhibition [5] [%] | inhibition [6] [%] | inhibition [7] [%] | inhibition [8] [%] | inhibition [9] [%] | inhibition [10] [%]
18 | CCC(=O)Nc1ccc(C)c(-c2ccc(C(=O)NCC3CC3)cc2)c1 | 1.21 | 2.68 | 4.75 | -0.67 | 2.05 | 0.06 | -0.8 | 3.52 | 5.57 | -0.61
19 | Cc1ccc(NC(=O)c2ccoc2)cc1-c1ccc(C(=O)NCC2CC2)cc1 | -3.72 | 1.18 | -0.48 | -0.8 | -1.43 | 2 | 1.01 | 1.96 | 1.43 | 3.89
20 | CN(C)c1ccc2c(c1)/C(=C/Nc1ccc(S(N)(=O)=O)cc1)C(=O)N2 | 3.56 | 2.54 | 15 | 0.96 | 0.42 | 8.69 | 34.9 | 1.42 | 10.6 | 1.57
21 | O=C1NC(=O)C(c2cccc(Cl)c2)=C1Nc1ccc(Cl)c(C(=O)O)c1 | 2.06 | 1.45 | 4.49 | -0.36 | -0.93 | 0.81 | 2.22 | 2.39 | 3.13 | 3.48
22 | Cc1nnc(-c2ccc(C)c(-c3ccc(C(=O)NCc4ccc(Cl)cc4)cc3)c2)o1 | 3.22 | 2.75 | 2.68 | 0.34 | 0.46 | 1.36 | 2.22 | 1.43 | 1.86 | 2.85
23 | COc1cccc(-n2cnc3c(N/N=C/c4ccncc4)ncnc32)c1 | 1.18 | -1.07 | -1.61 | -2.88 | -5.3 | 0.34 | 0.31 | -0.94 | -0.32 | -0.67
24 | Nc1nccc(-c2c(-c3ccc(F)cc3)ncn2C2CCC(O)CC2)n1 (stereo not given) | -3.25 | -1.92 | 1.53 | 9.35 | -0.1 | -3.08 | 0.13 | -1.95 | -1.72 | -1.1
25 | COc1cc(Nc2ncc3c(C)nc(-c4cccc(C(F)(F)F)c4)n3n2)cc(OC)c1OC | 2 | 3.19 | 5.08 | -2 | -3.22 | 1.23 | 5.15 | 6.47 | 9.62 | -0.52
26 | Cc1ccc(C(=O)NC(C)C)cc1-c1ccc(C(=O)NCC2CC2)cc1 | -3.85 | -3.04 | -1.11 | -0.94 | -2.57 | -1.72 | -3.38 | -3.25 | -2.4 | -2.08
27 | NS(=O)(=O)c1ccc(Nc2cc(-c3ccc(O)c(F)c3)n[nH]2)cc1 | -4.72 | -3.72 | 1.69 | 0.82 | 0.53 | -5.01 | 8.18 | -1.68 | 3.93 | -2.1
28 | Clc1ccc(CNc2nccc(-c3cnn4ncccc34)n2)cc1 | 4.51 | 2.06 | 3.21 | 1.93 | 1.7 | 2.84 | 8.27 | 4.34 | 6.1 | 9.28
29 | Fc1ccc(-c2ncn(C3CCNCC3)c2-c2ccnc(Oc3ccc4c(c3)OCO4)n2)cc1 | 12.6 | 2.69 | 3.08 | 0.19 | 0.41 | -3.37 | -1.58 | -2.12 | -3.43 | -1.22
30 | c1ccc(Oc2ccc(Nc3ncc(-c4ccccc4)o3)cc2)cc1 | 0.18 | 0.76 | 0.58 | 0.49 | 1.32 | 0.67 | 1.6 | 0.58 | 1.05 | 0.04
31 | O=C1Nc2ccccc2/C1=C/Nc1ccc(-n2cncn2)cc1 | 4.05 | 2.3 | 6.83 | -0.87 | -2.92 | 1.77 | 13.5 | 3.98 | 14.9 | 5.75
32 | O=C(Nc1ccc(Oc2ccc3[nH]c(NC(=O)c4ccccc4)nc3c2)cc1)Nc1cc(C(F)(F)F)ccc1F | 2.85 | 2.01 | 4.57 | -0.56 | -0.86 | 4.82 | 5.63 | 1.47 | 3.89 | 4.99
33 | FC(F)(F)c1cccc(Nc2nccc(-c3cnn4nc(-c5ccccc5)ccc34)n2)c1 | -0.96 | 0.96 | -1.12 | 1.79 | -1.25 | 3.93 | 1.39 | 0.57 | 1.27 | 3.36
34 | COc1cc2ncn(-c3cc(OCc4cccs4)c(C(N)=O)s3)c2cc1OC | 1.67 | 0.52 | 2.97 | -3.4 | -4.06 | 1.35 | 3.75 | 2.01 | 5.81 | 0.06
